In the supplement of paper PMC11732987, “Enantioselective OTUD7B fragment discovery through chemoproteomics screening and high-throughput optimisation” (Communications Chemistry, 2025):

Tests used:
Test in all cases: log2 ratio of Biotin-Ahx-Ub-VS probe labelling (fragment/DMSO); higher = less target engagement (more negative = stronger competition), active = hit call of the paper (q ≤ 0.05, log2 ratio ≤ -1)
Settings in all cases: compound concentration: 200 uM; treatment time: 3 h
USP42 = biological target: T1, USP42 (UniProt Q9H9J4)
T1 sequence (whole entry): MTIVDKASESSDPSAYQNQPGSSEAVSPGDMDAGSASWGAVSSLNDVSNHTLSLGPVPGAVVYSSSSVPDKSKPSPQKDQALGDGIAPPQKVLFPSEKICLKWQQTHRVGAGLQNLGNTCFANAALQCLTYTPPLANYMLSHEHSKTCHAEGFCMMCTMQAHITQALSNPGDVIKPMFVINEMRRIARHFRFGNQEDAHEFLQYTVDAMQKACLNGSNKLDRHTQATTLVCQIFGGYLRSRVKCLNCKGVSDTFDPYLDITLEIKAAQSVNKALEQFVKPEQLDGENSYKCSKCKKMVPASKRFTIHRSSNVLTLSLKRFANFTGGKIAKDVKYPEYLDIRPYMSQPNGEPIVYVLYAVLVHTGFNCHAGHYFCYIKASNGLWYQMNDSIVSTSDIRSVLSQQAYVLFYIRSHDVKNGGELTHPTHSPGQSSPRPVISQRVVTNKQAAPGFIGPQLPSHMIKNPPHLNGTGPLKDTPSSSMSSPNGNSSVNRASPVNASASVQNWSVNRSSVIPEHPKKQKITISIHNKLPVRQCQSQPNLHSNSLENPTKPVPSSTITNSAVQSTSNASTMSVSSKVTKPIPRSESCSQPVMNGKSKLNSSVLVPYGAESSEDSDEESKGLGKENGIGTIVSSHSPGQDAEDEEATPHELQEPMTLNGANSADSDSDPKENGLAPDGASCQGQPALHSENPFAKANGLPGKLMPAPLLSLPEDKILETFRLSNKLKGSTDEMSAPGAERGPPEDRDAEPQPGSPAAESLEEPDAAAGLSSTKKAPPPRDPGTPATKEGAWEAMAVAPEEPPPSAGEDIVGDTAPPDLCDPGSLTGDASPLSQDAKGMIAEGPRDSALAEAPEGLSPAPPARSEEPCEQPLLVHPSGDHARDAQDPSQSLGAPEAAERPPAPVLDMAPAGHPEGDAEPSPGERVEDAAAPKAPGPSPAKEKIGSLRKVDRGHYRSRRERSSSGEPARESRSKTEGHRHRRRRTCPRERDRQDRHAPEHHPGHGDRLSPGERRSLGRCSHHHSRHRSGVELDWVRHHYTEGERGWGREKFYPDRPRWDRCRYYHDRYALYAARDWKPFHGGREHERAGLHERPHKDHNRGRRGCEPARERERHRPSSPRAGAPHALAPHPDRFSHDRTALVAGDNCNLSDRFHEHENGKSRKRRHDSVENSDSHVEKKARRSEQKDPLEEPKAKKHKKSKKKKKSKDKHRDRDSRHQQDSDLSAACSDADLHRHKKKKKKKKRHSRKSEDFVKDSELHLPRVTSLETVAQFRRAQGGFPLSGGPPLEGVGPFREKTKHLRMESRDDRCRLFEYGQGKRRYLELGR
Procedure, shortened: (§1)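 Labelled DUBs from HEK293T lysate were NeutrAvidin-enriched, digested with LysC and trypsin, and run by diaPASEF LC-MS/MS. Before that, each 495 µg sample in Tris/CHAPS/IGEPAL buffer with protease inhibitors was treated in triplicate with fragment at 200 µM or vehicle for 3 h, then with Biotin-Ahx-Ub-VS at 0.5 µM final for 1 h. Values are average log2 ratios of fragment over vehicle by unpaired t-test, based on global-median-normalised Spectronaut label-free quantities from proteins with ≥2 unique peptides.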

USP46 = USP46 (UniProt P62068)
Procedure, shortened: as §1

USP47 = biological target: T2, USP47 (UniProt Q96K76)
T2 sequence (whole entry): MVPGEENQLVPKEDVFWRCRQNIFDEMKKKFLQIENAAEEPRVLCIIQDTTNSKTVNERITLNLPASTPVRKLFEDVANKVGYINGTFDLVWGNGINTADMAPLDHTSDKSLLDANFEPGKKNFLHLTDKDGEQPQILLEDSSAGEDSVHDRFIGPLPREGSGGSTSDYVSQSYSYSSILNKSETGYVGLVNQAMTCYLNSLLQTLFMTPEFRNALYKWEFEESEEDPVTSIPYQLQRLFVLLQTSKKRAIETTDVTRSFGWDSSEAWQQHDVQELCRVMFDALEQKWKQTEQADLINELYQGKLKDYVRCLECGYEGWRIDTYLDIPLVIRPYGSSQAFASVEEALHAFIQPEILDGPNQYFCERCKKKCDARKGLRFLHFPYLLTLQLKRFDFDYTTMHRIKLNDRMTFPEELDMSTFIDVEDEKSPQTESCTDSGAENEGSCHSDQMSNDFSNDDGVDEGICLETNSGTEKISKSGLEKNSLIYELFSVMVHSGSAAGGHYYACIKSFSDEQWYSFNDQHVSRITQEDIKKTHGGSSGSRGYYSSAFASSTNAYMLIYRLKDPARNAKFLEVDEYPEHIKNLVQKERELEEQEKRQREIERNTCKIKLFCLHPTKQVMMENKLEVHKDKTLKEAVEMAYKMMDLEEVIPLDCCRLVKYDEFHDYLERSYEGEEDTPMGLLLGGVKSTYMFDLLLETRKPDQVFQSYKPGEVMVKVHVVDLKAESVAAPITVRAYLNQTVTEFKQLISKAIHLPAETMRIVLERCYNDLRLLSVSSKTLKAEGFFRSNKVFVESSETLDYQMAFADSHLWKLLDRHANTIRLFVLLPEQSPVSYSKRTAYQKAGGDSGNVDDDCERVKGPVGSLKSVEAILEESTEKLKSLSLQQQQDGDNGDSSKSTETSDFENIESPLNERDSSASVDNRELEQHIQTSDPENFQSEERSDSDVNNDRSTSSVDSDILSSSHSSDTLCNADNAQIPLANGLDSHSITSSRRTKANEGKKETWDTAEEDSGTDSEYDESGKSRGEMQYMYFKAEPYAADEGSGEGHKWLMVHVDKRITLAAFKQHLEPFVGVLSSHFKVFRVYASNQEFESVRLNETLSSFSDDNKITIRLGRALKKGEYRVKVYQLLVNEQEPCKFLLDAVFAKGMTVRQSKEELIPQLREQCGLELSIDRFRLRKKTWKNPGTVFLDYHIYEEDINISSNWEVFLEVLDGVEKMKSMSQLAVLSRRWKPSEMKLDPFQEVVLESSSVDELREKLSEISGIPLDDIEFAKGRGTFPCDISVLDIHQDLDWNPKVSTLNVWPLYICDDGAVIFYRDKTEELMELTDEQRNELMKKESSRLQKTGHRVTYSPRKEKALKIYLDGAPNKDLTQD
Procedure, shortened: as §1

USP48 = biological target: T3, USP48 (UniProt Q86UV5)
T3 sequence (whole entry): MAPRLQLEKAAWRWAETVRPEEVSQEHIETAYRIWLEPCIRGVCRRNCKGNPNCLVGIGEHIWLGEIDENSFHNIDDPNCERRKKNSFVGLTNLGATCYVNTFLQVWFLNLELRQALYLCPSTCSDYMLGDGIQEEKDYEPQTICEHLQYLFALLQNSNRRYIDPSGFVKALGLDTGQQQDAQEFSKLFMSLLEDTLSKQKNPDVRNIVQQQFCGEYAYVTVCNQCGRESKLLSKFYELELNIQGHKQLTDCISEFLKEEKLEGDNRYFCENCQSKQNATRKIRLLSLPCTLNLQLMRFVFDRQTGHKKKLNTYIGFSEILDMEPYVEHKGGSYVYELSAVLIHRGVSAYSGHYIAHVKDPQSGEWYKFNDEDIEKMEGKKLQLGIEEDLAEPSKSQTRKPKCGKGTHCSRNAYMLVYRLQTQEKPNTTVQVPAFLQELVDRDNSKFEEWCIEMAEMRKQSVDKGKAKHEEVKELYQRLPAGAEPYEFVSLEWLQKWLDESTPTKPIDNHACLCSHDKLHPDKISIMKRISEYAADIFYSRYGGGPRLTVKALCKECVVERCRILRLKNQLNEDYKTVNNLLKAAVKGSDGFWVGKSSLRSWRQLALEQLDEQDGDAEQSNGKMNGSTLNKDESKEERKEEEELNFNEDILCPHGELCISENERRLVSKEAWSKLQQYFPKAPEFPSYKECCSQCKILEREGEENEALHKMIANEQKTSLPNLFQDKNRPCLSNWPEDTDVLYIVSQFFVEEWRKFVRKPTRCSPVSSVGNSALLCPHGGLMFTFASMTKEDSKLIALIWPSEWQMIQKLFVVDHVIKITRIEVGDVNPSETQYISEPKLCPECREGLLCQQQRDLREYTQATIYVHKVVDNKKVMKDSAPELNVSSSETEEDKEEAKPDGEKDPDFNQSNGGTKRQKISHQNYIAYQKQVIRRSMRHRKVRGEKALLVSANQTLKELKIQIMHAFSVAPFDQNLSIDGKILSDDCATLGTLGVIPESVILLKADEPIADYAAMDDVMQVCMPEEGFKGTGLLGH
Procedure, shortened: as §1

USP5 = biological target: T4, USP5 (UniProt P45974)
T4 sequence (whole entry): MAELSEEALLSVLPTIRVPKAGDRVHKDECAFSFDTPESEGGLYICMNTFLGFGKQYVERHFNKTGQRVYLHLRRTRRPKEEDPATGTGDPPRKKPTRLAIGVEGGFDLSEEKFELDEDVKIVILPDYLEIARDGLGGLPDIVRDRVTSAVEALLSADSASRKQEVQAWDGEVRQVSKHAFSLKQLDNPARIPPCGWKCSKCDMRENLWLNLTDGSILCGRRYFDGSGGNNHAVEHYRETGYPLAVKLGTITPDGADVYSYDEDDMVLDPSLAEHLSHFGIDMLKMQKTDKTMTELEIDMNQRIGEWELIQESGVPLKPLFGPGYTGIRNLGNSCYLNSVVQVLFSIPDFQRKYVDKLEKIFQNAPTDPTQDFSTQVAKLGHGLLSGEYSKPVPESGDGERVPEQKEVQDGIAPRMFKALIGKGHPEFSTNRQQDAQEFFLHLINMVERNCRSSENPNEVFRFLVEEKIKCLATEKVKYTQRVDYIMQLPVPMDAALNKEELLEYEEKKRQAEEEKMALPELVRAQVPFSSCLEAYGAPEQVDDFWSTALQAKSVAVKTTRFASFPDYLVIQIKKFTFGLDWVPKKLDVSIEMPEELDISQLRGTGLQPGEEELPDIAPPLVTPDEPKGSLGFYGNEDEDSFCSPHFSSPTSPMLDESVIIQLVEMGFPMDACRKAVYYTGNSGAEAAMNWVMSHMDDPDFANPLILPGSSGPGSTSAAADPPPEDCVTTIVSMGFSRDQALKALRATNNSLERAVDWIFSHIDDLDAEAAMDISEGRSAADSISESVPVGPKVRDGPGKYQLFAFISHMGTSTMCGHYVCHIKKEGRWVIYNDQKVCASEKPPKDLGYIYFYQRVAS
Procedure, shortened: as §1

USP54 = USP54 (UniProt Q70EL1)
Procedure, shortened: as §1

USP7 = USP7 (UniProt Q93009)
Procedure, shortened: as §1

USP8 = biological target: T5, USP8 (UniProt P40818)
T5 sequence (whole entry): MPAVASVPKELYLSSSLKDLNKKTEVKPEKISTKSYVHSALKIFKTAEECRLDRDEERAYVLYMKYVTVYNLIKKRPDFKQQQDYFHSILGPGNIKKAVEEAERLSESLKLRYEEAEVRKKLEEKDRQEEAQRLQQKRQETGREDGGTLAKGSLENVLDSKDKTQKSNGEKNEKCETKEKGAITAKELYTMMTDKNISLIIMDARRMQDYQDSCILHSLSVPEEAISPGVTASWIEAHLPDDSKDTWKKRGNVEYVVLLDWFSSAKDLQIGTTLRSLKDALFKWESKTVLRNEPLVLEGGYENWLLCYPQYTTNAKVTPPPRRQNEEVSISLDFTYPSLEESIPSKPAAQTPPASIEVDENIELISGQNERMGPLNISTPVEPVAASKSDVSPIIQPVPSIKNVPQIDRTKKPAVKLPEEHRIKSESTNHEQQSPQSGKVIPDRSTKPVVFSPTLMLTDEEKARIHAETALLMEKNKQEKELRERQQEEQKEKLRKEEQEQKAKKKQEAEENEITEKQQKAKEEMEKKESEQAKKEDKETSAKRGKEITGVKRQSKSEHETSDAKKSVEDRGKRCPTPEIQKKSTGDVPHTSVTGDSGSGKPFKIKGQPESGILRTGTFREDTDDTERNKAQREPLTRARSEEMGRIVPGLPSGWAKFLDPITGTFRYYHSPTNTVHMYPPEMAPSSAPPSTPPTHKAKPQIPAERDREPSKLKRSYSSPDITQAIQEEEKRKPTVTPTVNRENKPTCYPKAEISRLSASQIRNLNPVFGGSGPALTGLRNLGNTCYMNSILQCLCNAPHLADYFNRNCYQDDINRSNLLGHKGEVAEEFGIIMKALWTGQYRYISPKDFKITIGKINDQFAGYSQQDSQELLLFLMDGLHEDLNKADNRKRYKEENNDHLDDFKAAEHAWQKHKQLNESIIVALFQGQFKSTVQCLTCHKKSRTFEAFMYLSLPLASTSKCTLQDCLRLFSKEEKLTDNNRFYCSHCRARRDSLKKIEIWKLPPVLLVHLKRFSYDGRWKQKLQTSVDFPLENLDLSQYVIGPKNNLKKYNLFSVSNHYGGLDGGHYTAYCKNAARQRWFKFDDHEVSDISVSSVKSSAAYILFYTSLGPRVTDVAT
Procedure, shortened: as §1

Measured: log2 ratio of Biotin-Ahx-Ub-VS probe labelling

USP54, sequence (Q70EL1 whole entry): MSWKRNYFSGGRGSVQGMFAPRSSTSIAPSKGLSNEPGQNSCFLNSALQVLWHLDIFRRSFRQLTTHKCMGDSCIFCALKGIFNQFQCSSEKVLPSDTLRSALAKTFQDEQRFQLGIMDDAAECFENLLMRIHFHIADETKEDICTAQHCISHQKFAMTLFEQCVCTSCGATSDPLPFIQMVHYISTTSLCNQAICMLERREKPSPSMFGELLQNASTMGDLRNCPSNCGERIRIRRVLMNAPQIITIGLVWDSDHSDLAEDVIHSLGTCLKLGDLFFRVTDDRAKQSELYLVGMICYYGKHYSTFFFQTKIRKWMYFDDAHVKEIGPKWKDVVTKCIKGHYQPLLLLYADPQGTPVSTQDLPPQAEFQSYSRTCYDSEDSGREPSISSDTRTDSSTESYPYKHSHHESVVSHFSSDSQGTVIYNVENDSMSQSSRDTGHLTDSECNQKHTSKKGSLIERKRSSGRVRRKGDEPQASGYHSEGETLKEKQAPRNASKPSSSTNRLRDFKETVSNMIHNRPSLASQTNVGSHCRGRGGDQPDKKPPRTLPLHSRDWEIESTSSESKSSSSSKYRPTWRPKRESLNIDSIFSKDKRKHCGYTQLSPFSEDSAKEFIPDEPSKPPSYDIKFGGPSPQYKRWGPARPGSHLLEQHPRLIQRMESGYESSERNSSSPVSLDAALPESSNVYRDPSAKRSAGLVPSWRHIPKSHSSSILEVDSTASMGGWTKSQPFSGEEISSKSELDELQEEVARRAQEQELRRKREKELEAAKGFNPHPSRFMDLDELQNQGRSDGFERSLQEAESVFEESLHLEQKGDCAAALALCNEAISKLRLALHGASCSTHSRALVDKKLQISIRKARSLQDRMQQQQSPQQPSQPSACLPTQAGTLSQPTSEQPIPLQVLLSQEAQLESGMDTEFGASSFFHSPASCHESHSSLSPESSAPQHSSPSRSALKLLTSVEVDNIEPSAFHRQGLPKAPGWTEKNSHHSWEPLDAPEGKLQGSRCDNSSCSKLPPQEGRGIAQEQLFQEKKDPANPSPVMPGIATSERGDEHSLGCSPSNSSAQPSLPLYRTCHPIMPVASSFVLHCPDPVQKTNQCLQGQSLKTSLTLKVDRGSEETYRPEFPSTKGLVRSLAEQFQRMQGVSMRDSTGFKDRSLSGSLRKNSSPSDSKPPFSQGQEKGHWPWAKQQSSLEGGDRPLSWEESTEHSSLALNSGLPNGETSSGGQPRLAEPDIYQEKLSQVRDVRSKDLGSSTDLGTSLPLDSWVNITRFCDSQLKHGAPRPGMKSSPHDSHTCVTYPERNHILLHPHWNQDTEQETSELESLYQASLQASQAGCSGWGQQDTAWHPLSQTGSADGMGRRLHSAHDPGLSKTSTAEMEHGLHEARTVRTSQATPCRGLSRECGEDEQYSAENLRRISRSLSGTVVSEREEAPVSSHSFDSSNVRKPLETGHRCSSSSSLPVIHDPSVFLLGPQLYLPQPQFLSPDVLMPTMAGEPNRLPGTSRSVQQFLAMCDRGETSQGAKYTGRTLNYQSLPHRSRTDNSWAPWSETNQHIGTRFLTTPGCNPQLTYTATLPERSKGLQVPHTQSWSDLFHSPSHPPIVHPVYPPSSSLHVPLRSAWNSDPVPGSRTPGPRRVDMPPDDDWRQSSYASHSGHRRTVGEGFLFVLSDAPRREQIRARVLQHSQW
USP46, sequence (P62068 whole entry): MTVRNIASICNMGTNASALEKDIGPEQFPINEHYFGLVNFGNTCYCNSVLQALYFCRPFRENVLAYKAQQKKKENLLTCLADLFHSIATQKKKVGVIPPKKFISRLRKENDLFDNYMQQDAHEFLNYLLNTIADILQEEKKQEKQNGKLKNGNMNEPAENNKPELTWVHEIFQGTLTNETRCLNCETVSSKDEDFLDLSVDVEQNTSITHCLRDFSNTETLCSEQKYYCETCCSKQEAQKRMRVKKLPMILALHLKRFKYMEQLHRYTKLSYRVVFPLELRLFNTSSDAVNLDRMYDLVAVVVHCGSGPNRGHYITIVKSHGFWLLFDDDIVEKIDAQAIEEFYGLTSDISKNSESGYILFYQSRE
USP7, sequence (Q93009 whole entry, looked up): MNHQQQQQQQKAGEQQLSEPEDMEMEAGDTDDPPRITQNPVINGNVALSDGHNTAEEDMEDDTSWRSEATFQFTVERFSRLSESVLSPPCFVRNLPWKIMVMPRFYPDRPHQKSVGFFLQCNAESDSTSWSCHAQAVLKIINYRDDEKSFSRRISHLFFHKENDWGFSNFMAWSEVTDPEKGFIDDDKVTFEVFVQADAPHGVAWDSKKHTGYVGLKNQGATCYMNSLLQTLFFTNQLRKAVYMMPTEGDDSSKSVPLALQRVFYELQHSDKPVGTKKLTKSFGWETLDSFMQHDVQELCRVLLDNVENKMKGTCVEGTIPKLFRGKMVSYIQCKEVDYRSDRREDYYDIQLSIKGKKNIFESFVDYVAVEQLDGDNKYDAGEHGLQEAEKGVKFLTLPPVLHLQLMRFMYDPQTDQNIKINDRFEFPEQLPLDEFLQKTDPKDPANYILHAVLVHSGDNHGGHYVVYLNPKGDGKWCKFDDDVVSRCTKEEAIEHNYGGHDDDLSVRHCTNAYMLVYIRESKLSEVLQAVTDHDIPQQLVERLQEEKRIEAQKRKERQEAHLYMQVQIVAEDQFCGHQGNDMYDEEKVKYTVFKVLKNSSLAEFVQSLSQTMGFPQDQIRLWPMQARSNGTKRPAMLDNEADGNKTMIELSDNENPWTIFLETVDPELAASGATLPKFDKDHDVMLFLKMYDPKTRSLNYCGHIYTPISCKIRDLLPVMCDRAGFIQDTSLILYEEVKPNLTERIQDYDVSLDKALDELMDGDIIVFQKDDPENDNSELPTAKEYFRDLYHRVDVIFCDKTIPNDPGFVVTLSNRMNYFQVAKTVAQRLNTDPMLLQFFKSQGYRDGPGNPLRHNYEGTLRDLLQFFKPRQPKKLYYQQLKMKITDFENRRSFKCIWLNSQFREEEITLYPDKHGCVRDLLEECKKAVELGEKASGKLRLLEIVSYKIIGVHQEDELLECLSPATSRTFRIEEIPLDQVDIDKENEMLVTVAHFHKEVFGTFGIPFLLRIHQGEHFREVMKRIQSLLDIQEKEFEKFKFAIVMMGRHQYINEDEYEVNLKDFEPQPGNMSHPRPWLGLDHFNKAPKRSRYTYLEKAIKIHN

Cc1cccc(C)c1NC(=O)CCl
inactive: USP42 -0.0226 | USP46 -0.0272 | USP47 0.139 | USP48 -0.538 | USP5 -0.194 | USP54 0.412 | USP7 -0.264 | USP8 -0.461
